# Source: PMC5540273 (PLoS ONE, 2017)
# Columns and labels:
# Settings in all cases: concentration: 1 μM, replicates: in singlicate; n = 1
# MEK5 = tested on: T1, MEK5
# T1 construct: gene MAP2K5
# MEK6 = tested on: T2, MEK6
# T2 construct: gene MAP2K6
# MELK = tested on: MELK
# MERTK = tested on: MERTK
# MET = tested on: MET
# MINK = tested on: T3, MINK
# T3 construct: gene MINK1
# MKK7 = tested on: MKK7
# MKNK1 = tested on: MKNK1
# MKNK2 = tested on: MKNK2
# MLCK = tested on: T4, MLCK
# T4 construct: gene MYLK3
# MLK1 = tested on: T5, MLK1
# T5 construct: gene MAP3K9
# MLK2 = tested on: MLK2
# MLK3 = tested on: MLK3
# MRCKA = tested on: MRCKA
# MRCKB = tested on: T6, MRCKB
# T6 construct: gene CDC42BPB
# MST1R = tested on: MST1R
# MST1 = tested on: T7, MST1
# T7 construct: gene STK4
# MST2 = tested on: T8, MST2
# T8 construct: gene STK3
# MST3 = tested on: T9, MST3
# T9 construct: gene STK24
# MST4 = tested on: MST4
# 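Further: KINOMEscan kinase panel screen.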
Structure (SMILES),%Inh (MEK5) [%],%Inh (MEK6) [%],%Inh (MELK) [%],%Inh (MERTK) [%],%Inh (MET) [%],%Inh (MINK) [%],%Inh (MKK7) [%],%Inh (MKNK1) [%],%Inh (MKNK2) [%],%Inh (MLCK) [%],%Inh (MLK1) [%],%Inh (MLK2) [%],%Inh (MLK3) [%],%Inh (MRCKA) [%],%Inh (MRCKB) [%],%Inh (MST1R) [%],%Inh (MST1) [%],%Inh (MST2) [%],%Inh (MST3) [%],%Inh (MST4) [%]
Cl.Cl.NCC(NCc1ccc(-c2ccnc3[nH]ccc23)s1)c1ccccc1 (centres unmarked) [GSK1321565],43,4,64,74,0,51,0,2,65,6,0,0,7,23,64,12,0,48,0,0
COc1ccc(CNC(=O)NC2CCN(c3ccnc(Nc4ccc(F)cc4)n3)CC2)cc1 [GSK1379788],9,0,0,0,0,0,0,2,0,0,0,0,0,19,0,35,3,0,0,0
COc1cc(Nc2nccc(-c3c(-c4cccc(NC(=O)c5c(F)cccc5F)c4)nn4ccccc34)n2)cc(OC)c1OC [GSK323521],79,3,3,59,58,8,32,7,22,9,28,56,17,0,0,6,92.1,39,33,33
Cc1cccc(NC(=O)Nc2ccc(Oc3ncnc4ccn(C)c34)cc2)c1,25,0,0,9,19,3,0,3,88,0,2,0,0,0,0,7,14,0,0,0
CCc1ccc(-c2ccc3c(c2)-c2c(cnn2C)S(=O)(=O)N3C)cc1,0,0,0,0,26,0,0,0,0,1,7,0,0,0,0,31,0,0,0,0
COc1cccc(-c2ccc3c(NC(=O)C4CC4)n[nH]c3n2)c1 [SB-710903],61,0,0,38,28,76,0,32,21,47,19,0,0,21,0,29,3,0,0,0
O=C(Nc1cccc(-c2nn3ncccc3c2-c2ccnc(Nc3ccccc3)n2)c1)c1c(F)cccc1F [GSK198271],99.9,59,0,79,43,23,27,11,7,8,0,0,11,69,88,15,47,100,12,0
COc1ccc(-c2coc3ccc(-c4nnc(SCc5ccc(OC)c(C(F)(F)F)c5)o4)cc23)cc1,4,0,20,11,13,26,14,0,1,0,14,0,0,0,0,0,32,11,17,0
Nc1ncnc2c1nc(-c1ccccc1)n2-c1ccccc1 [SKF-97293],32,27,0,0,10,16,38,0,18,23,16,2,0,0,0,18,21,20,0,24
CN1CCN(Cc2cccc(-c3ccc4c(Nc5ccc(Oc6ccccc6)cc5)ccnc4c3)c2)CC1 [GW578342],100,0,16,0,5,9,7,8,51,1,4,5,4,0,0,35,12,0,3,0
